Source: article PMC4336329 (PLoS ONE, 2015)
The campaign covered roughly 310,000 compounds. About 14,000 (4.5%) showed an effect of 50% or more. Effects have a minus sign here. For the sample, strong results were picked, then their nearest neighbours and some compounds at random.

target: human ether-à-go-go-related gene (hERG) potassium channel (human, UniProt Q12809); test: primary screen, population patch clamp on CHO cells stably expressing hERG; higher = less effect of the substance
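Further: peak tail current of the secondary pulse compared with the same well before compound.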

Chain of human ether-à-go-go-related gene (hERG) potassium channel (Q12809 whole entry, looked up): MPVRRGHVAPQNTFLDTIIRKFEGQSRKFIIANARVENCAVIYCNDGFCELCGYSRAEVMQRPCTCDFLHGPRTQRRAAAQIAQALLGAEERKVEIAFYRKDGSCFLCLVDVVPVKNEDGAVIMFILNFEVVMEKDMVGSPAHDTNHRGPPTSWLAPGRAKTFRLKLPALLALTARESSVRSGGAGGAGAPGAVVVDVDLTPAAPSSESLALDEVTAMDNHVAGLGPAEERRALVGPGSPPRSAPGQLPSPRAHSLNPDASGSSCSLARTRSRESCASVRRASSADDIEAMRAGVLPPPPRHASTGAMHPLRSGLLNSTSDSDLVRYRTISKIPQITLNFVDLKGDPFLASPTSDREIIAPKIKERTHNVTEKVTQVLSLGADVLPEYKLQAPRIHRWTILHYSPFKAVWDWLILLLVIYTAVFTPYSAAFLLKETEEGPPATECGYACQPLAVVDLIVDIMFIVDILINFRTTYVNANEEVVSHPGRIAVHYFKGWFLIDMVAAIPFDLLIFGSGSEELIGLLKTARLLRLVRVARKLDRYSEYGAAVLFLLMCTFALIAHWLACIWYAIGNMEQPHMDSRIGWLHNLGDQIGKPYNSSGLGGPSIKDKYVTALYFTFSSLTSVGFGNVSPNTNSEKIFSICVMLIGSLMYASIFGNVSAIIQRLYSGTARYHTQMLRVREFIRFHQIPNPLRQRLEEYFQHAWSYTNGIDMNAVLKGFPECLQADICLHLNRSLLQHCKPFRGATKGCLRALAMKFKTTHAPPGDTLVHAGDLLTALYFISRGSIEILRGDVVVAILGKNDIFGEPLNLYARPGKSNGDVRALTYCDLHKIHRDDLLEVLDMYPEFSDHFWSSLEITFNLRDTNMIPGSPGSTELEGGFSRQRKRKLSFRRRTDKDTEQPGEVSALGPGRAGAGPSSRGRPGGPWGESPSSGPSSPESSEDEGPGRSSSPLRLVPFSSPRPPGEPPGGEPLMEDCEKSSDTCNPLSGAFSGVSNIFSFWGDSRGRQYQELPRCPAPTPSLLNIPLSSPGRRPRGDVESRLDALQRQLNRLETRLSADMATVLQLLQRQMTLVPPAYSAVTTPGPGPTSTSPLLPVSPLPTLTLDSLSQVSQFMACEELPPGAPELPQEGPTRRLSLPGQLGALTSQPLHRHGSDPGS

Row | SMILES | hERG current change (%, negative = inhibition) at 10uM
1 | CCN(CC)S(=O)(=O)c1ccc(N2CCN(CCO)CC2)nc1 | -3.97%
2 | COc1ccc(-c2cc3ccccc3n2CC(O)CN2CCOCC2)cc1 (centres unmarked) | -13.5%
3 | O=C(Nc1ccccc1)c1ccc(Br)o1 | 3.15%
4 | O=c1c2cc(Cl)ccc2nc(-c2ccccc2Cl)n1O | 16.4%
5 | O=c1[nH]c(=O)n(C2CCCCCC2)c(O)c1C=NCc1cccnc1 | -9.79%
6 | CCc1ccc(-c2nc(CN3CCC(C(=O)NCc4ccc(F)cc4)CC3)c(C)o2)cc1 | -50.5%
7 | Cl.O=C(CN1CCN(C2CCCCC2)CC1)Nc1ccccc1-c1ccccc1 | -70.1%
8 | COc1cccc(CN2CCCC(C(=O)N3CCCCC3)C2)c1OC.O=C(O)C(=O)O (centres unmarked) | -26.3%
9 | Cc1nn(-c2ccccc2)c2c1C1(C(=O)Nc3ccccc31)N1C(=N2)Sc2ccccc21 (centres unmarked) | 0.952%
10 | COc1cc(OC)cc(C(=O)NNC(=O)Cc2ccc(OC)c(S(=O)(=O)N3CCOCC3)c2)c1 | -1.89%
11 | CCN(CC)S(=O)(=O)c1ccc2c(c1)c(=O)c(C(=O)NCCN(C)CCc1ccccc1)cn2C | -67.1%
12 | CC(Sc1nnc(C2CC2)n1C1CC1)C(=O)Nc1cccc(S(=O)(=O)N(C)C)c1 (centres unmarked) | -19.5%
13 | CCCCNc1nc2c(c(=O)n(C)c(=O)n2C)n1CCC | 9.61%
14 | CCOC(=O)N1CCN(CC(=O)Nc2ccc(C)c(Br)c2)CC1.Cl | -16.1%
15 | CCN(CC(=O)Nc1ccccc1C(=O)Nc1ccccc1)Cc1nc2ccccc2c(=O)[nH]1 | -75.6%
16 | COc1ccc2[nH]c(=O)c(CN(C(=O)C(C)C)c3ccccc3OC)cc2c1 | -2.54%
17 | CCN(CC)C(=O)c1ccc(NC(=O)c2cccc(C(F)(F)F)c2)cc1 | 4.47%
18 | Cc1ccc2c(c1)C1CN(C)CCC1N2C(=O)/C(C#N)=C/c1ccc2c(c1)OCO2 (centres unmarked) | -21.2%
19 | Cc1ccc(S(=O)(=O)N(C)C)cc1NC(=O)C1CCCCC1 | -1.12%
20 | CN(C)CCCNC(=O)/C(=C\C=C\c1ccccc1)NC(=O)c1ccc([N+](=O)[O-])cc1 | -71.2%
21 | Cc1cc(C)cc(OCC(=O)OCC(=O)c2c(N)n(C)c(=O)n(C)c2=O)c1 | -5.06%
22 | O=C1CN(C(=O)CN2CCOCC2)C(c2ccccc2)c2cc(Br)ccc2N1 (centres unmarked) | -32.3%
23 | Cc1ccc(CN2CCNC(=O)C2CC(=O)N(Cc2c(C)nn(C)c2C)C2CC2)o1 (centres unmarked) | 23.9%
24 | CCCNC(=O)Cn1c(=O)oc2cc(S(=O)(=O)N3CCCC3)ccc21 | 11.9%

Row | SMILES | hERG current change (%, negative = inhibition) at 10uM
25 | COc1ccc(Cl)cc1NC(=O)CN(C)C(=O)c1ccc(COc2ccccc2)cc1 | 13.5%
26 | C=CCn1c(O)c(C(CC)=NCc2ccc3c(c2)OCO3)c(=O)[nH]c1=O | 3.09%
27 | Cc1nn(C)c(C(=O)N/N=C/c2ccccn2)c1[N+](=O)[O-] | 21.3%
28 | O=C(NCCc1ccc(C(F)(F)F)cc1)C1CCC(=O)N(CCCc2ccccc2)C1 (centres unmarked) | -50.2%
29 | Cc1ccc(C)c(S(=O)(=O)N2CCN(c3nc(-c4cccnc4)nc4ccccc34)CC2)c1 | 1.45%
30 | O=S(=O)(NCC(c1cccnc1)N1CCN(c2ccccc2)CC1)c1cc(F)ccc1F (centres unmarked) | -62.8%
31 | CC1C(=O)N2CCCc3cc(NC(=O)C4CCCCC4)cc1c32 (centres unmarked) | 4.17%
32 | COc1ccc(C(=O)Nc2ccc(NC(C)=O)cc2)cc1S(=O)(=O)N1CCCCC1C (centres unmarked) | 1.47%
33 | O=C(NCC(=O)N1CCCC1C(=O)O)OC1CCCCC1 (centres unmarked) | -6.8%
34 | Oc1ccc(/C=N/NC(=S)Nc2cccnc2)c(O)c1 | 17.5%
35 | O=c1c2c(-c3ccc([N+](=O)[O-])cc3)csc2nc2n1CCCCC2 | -34.6%
36 | COc1ccc(CCNC(=O)c2cc(-c3ccco3)nc3ccccc23)cc1 | 2.98%
37 | CC(=O)Nc1ccc(NC(=O)C(C)OC(=O)C2CC(=O)N(CCc3ccccc3)C2)cc1 (centres unmarked) | 14.4%
38 | Cc1cccc(/C=N/n2c(C)nnc2C)c1 | -0.651%
39 | COc1ccc(N2CCN(C(=O)CCNC(=O)c3ccc(Br)cc3)CC2)cc1 | -20.2%
40 | O=C(NCCc1ccc(C(F)(F)F)cc1)C1CCC(=O)N(CCCN2CCCC2=O)C1 (centres unmarked) | 13.1%
41 | O=C(NCCN1CCOCC1)c1ccc2c(c1)N(Cc1ccccc1F)C(=O)c1ccccc1S2 | -27%
42 | COc1ccc(NC(=O)c2cc3ccccc3[nH]2)cc1 | 15.4%
43 | O=C(O)c1cccc(N2C(=O)c3cccc4cccc(c34)C2=O)c1 | 12.7%
44 | COc1cc(NC(=O)C2CC2)c(OC)cc1NC(=O)CCC(=O)NC1CCN(Cc2ccccc2)CC1 | 2.82%
45 | CCN1CCN(Cc2cc(OC)c3c(c2)OCO3)CC1 | 9.99%
46 | CN(C)S(=O)(=O)c1ccc(N2CCCC2)c(C(=O)Nc2nc3ccc(F)cc3s2)c1 | -37.1%
47 | C[C@H]1CN=C(Nc2ccccc2)N1CC1CCCCCC1 | -24.5%
48 | CCOc1ccc(NC(=O)N2CCCC2C(=O)NCC2CCCO2)cc1 (centres unmarked) | 18.5%

Row | SMILES | hERG current change (%, negative = inhibition) at 10uM
49 | O=C(N/C(=C/c1ccccc1)C(=O)N1CCCCCC1)c1ccccc1 | -12.4%
50 | CC(C)c1ccc(/C=N/NC(=O)c2nnn(-c3nonc3N)c2CN2CCOCC2)cc1 | -56.6%
51 | N#Cc1ccc(NC(=O)CN2CCCC2)cc1Cl | 0.986%
52 | CCOc1cccc(N2CCN(CCNC(=O)Nc3ccc(C)cc3)CC2)c1C | -57%
53 | N#Cc1c(NC(=O)c2nc3ncccn3n2)sc2c1CCCCC2 | 2.44%
54 | CC(C)C(=O)N1CCN(c2ccccc2NC(=O)COc2ccccc2)CC1 | -57.6%
55 | COC(=O)CSC1=C(C#N)C(c2ccc(Cl)cc2)C(C(=O)OC)C(=O)N1 (centres unmarked) | 0.571%
56 | Cc1noc(C)c1CSCC(=O)Nc1ccc(S(C)(=O)=O)cc1 | 15.2%
57 | COc1ccc2c(c1)CCCN2C(N)=Nc1ccc(Cl)cc1 | -63.7%
58 | C=CCNC(=O)c1c(N)n(-c2cccc(S(N)(=O)=O)c2)c2nc3ccccc3nc12 | -4.04%
59 | CCc1cc2c(CN3CCN(CCO)CC3)cc(=O)oc2cc1O | 15.6%
60 | Cc1cc(C)n(C(=O)CCCC(=O)n2nc(C)cc2C)n1 | -4.17%
61 | O=C1CN(C(=O)CSc2nc(-c3ccc(Cl)cc3)cs2)c2ccccc2N1 | 13.9%
62 | OC(COc1ccc2ccccc2c1)CN1CCN(c2ccc(F)cc2)CC1 (centres unmarked) | -28%
63 | CCCCn1c(N)c(C(=O)NCCN2CCOCC2)c2nc3ccccc3nc21 | -64.1%
64 | COc1cccc(/C(O)=C2/C(=O)C(=O)N(Cc3ccco3)C2c2ccncc2)c1 (centres unmarked) | 15.2%
65 | COc1cc(SC)ccc1C(=O)OCC(=O)NC1CC1 | 7.53%
66 | COc1ccc2cc(C(=O)N3CCC(Cc4ccccc4)CC3)[nH]c2c1 | 25.5%
67 | O=C(Nc1ccncc1)c1cc(S(=O)(=O)N2CCOCC2)ccc1Cl | -46.6%
68 | OCCC1CN(Cc2cccc3nonc23)CCN1Cc1ccsc1 (centres unmarked) | -52.6%
69 | CN1CCc2ccc(NC(=O)c3ccc(C(F)(F)F)cc3)cc2C1 | -53.8%
70 | CCNC(=O)COc1ccc(S(=O)(=O)Nc2ccccc2)cc1 | -1.85%
71 | O=C1c2ccccc2S(=O)(=O)c2cc(C(=O)N3CCN(c4ccccc4)CC3)ccc21 | -25%
72 | COc1ccc(OC)c(NS(=O)(=O)c2ccc3c(c2)n(C)c(=O)n3C)c1 | -5.85%

Row | SMILES | hERG current change (%, negative = inhibition) at 10uM
73 | CCc1ccccc1NC(=O)COC(=O)c1c(C)nsc1NC | -2.87%
74 | COc1ccc(NC(=O)CSc2nc3ccccc3c(=O)n2CCCC(=O)NCC2CCCO2)c(OC)c1 (centres unmarked) | -33.8%
75 | COc1ccc(/C(O)=C2/C(=O)C(=O)N(CCN(C)C)C2c2cccnc2)cc1C (centres unmarked) | 1.58%
76 | O=C(Nc1ccnn1C1CCN(C2CCCC2)CC1)c1ccccc1 | 1.61%
77 | CCn1c2ccccc2c2cc(CN3CCN(Cc4cc(OC)ccc4O)CC3)ccc21.O=C(O)C(=O)O | 7.15%
78 | COc1ccc(C2CC(=O)C3=C(C2)Nc2ccccc2N(C(C)=O)C3c2ccco2)cc1 (centres unmarked) | -35.8%
79 | Nc1nc(CN2CCN(Cc3ccccc3)CC2)nc(Nc2ccccc2)n1 | -66.2%
80 | CC(C)(C)OC(=O)N1CCC[C@H]1C(=O)Nc1ccc(Br)cc1 | 13.5%
81 | Cc1ccc2c(c1)c1c(n2CC(O)CN2CCCCC2C)CCCC1 (centres unmarked) | -42.6%
82 | CC1CCCN(CCOCCOc2ccc(Br)cc2Cl)C1.O=C(O)C(=O)O (centres unmarked) | -71%
83 | CN(CC(=O)Nc1c(Cl)cccc1Cl)C(=O)Cc1cccs1 | 2.98%
84 | Cc1cc(C(=O)Nn2c(-c3ccncc3)nc3ccccc3c2=O)ccc1[N+](=O)[O-] | 31.8%
85 | CCOC(=O)N1CCN(C(=O)COc2ccc3oc4c(c3c2)CCCC4)CC1 | -50.6%
86 | CCN(CC)CC(O)Cn1c2ccccc2c2ccccc21 (centres unmarked) | -16%
87 | Cc1oc(-c2ccc(Cl)cc2)nc1CN1CCC(C(=O)NCc2ccco2)CC1 | -71.2%
88 | CCOC(=O)C1CCN(C2=NC(=O)/C(=C/c3ccc(Cl)cc3)S2)CC1 | -64.8%
89 | COc1ccccc1C1c2ccc3ccccc3c2Oc2ncn(CCCO)c(=N)c21 (centres unmarked) | -66.6%
90 | Cn1c(CCN2CCCC2)nc2cc(NS(=O)(=O)c3ccccc3)ccc21 | -40.9%
91 | CCOC(=O)N1CCN(CC(=O)N2c3ccccc3CC2C)CC1.O=C(O)C(=O)O (centres unmarked) | 10.4%
92 | CCCCCCCNC(=O)C1(CC2CC(c3ccccc3)=NO2)CCNCC1 (centres unmarked) | -58.8%
93 | CCc1noc(C)c1C(=O)Nc1ccc(F)c(F)c1 | -15.4%
94 | Cl.O=C(CCN1CCc2ccccc2C(c2ccccc2)C1)c1ccc2c(c1)OCCO2 (centres unmarked) | -0.525%
95 | COc1ccc2c(c1)cc1n2CCN2CCCN=C12.Cl | -51.6%
